Data on 40 compounds can be found in PubChem BioAssay (NCATS).

Records with an inconclusive call do not appear. Where a call stands in place of a potency, no number is given. Activity calls are given as the source filed them. The call rests on the fitted dose curve; in most records, active means well fitted inhibition curve with a large enough effect; inconclusive means small, poorly fitted or top-dose-only effect; inactive means flat fitted curve, though single readings scatter.
Potency means the concentration at half of the fitted maximal effect.

Dual specificity protein kinase CLK4 (Homo sapiens), sequence (Q9HAZ1 whole entry, looked up): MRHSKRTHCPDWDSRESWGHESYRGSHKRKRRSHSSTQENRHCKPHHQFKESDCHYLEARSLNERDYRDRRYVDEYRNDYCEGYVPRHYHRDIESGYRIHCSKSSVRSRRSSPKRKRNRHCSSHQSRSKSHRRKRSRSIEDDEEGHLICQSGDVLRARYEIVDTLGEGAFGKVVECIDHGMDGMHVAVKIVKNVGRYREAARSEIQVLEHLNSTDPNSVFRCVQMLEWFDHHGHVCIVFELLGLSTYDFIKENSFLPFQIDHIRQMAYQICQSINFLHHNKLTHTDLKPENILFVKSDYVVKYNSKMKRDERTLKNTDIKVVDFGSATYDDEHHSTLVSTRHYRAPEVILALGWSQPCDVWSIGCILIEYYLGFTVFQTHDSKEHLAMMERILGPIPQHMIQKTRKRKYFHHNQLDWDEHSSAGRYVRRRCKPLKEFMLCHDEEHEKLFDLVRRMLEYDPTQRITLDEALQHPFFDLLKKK

The target in this assay is Dual specificity protein kinase CLK4 (Homo sapiens) (UniProt Q9HAZ1). Nature of the assay: qHTS Assay for Inhibitors of CDC-like Kinase 4 (Kinase-Glo Assay) (AID 1770). Further: nearly all actives have a fitted effect of over 65% in size. The following applies: recombinant Clk4, Kinase-Glo ATP depletion luminescence; series mostly up to 66.7 µM. The procedure:
NIH Molecular Libraries Probe Production Centers Network [MLPCN] NIH Chemical Genomics Center [NCGC] MLPCN Grant: 1R03MH084827-01 Assay Submitter (PI): Tom Misteli NCGC Assay Overview: Clk4 (Invitrogen, cat# PV3839) was assayed using ATP and the RS repeat peptide (AnaSpec cat # 61722) as substrates. Following the Clk4 reaction, the remaining ATP levels were detected using Promega Kinase-Glo technology wherein the remaining ATP from the kinase reaction is detected using Ultra-Glo luciferase and D-luciferin which generates a bioluminescence signal from the ATP. The positive control for the assay was TG003 (Sigma-Aldrich, cat# 300801-52-9) which has been described as an inhibitor of Clk 4[1].
NCGC Assay Protocol Summary: Two uL/well of substrate-buffer solution (100 uM RS peptide, 1 uM ATP, 25 mM Tris pH7.5, 10 mM MgCl2, 0.5 mM EGTA, 2.5 mM DTT, 0.01% Triton X-100 final concentration) was dispensed into 1536-well, assay plates (Greiner, solid white medium-binding plates) with Aurora Discovery BioRAPTR Flying Reagent Dispenser (FRD; Beckton-Dickenson). Using a Kalypsys pin tool equipped with a 1536-pin tool, 23 nL of compound solution was transferred to the assay plate. One uL/ well Clk4-buffer solution (25 nM Clk4, 25 mM Tris pH 7.5, 10 mM MgCl2, 0.5 mM EGTA, 2.5 mM DTT, 0.01% Triton X-100, final concentrations) was then added using the FRD yielding a total kinase reaction volume of 3 uL/ well. After 4.5 hours of room temperature incubation, 3 uL Kinase-Glo reagent was added for a final assay volume of 6 uL/ well. Luminescence was detected with the ViewLux plate reader (Perkin Elmer, Waltham, MA) after 5 min incubation using a 5 second exposure time and 2x binning.
(Quantitative high-throughput screening tests each substance at several concentrations.)
In the case of `Cn1c(=O)c(-c2ccc(Cl)cc2)nc2cnc(N3CCNCC3)nc21`, the Potency result was “inactive”.
For `CN1CCN(c2ncc3nc(-c4cccc(C#N)c4)c(=O)n(C[C@H]4CCCO4)c3n2)CC1` the value was “inactive”; for `COc1ccc(CNc2nc(-c3ccc(N(C)C)cc3)nc3ccccc23)c(OC)c1`, “inactive”.
In the case of `COc1ccc(-c2nc3cnc(N(C)C)nc3n(Cc3ccc(F)cc3)c2=O)cc1`, the Potency result was “inactive”.
Regarding `COCCNc1ncnc2ccc(-c3ccccc3C(F)(F)F)cc12`, the Potency was 25.1 µM (active).
With `COc1ccc(Oc2ncc3nc(-c4ccc(F)cc4)c(=O)n(Cc4cccs4)c3n2)cc1`, the Potency entry was “inactive”.
In the case of `Cn1c(=O)c(-c2ccc(F)c(F)c2)nc2cncnc21`, the Potency entry was “inactive”.
`COc1ncc2nc(-c3ccc(Cl)cc3)c(=O)n(Cc3cccs3)c2n1`: the Potency entry was “inactive”.
The same measure for `CN1CCN(c2ncc3nc(-c4cccs4)c(=O)n(Cc4ccc(F)cc4)c3n2)CC1`: “inactive”; for `COc1ccc(-c2nc3cnc(N4CCOCC4)nc3n(CCc3ccccc3)c2=O)cc1`: “inactive”.
With `Cc1noc(C)c1-c1nc(NCc2cccs2)c2ccccc2n1`, the Potency entry is “inactive”.
Take `CNc1ncnc2ccc(-c3cccc(OC)c3)cc12`: the Potency was 0.501 µM (active).
For `FC(F)(F)c1ccccc1-c1cncnc1NCc1cccs1` the value was “inactive”; for `Cc1cnc(CNc2nc(-c3cccc(NS(C)(=O)=O)c3)nc3ccccc23)cn1`, “inactive”.
For `O=c1c(-c2ccccc2)nc2cnc(N3CCOCC3)nc2n1Cc1ccc(F)cc1`, the Potency result was “inactive”.
As for `CN(C)c1ncc2nc(-c3cccs3)c(=O)n(CCc3ccccc3)c2n1`, the Potency entry is “inactive”.
Consider `COc1cccc(-c2nccc(NCc3ccc(OC)cc3OC)n2)c1`, for which the Potency is 31.6 µM (active).
For `O=c1c(CCc2ccccc2)nc2cnc(N3CCOCC3)nc2n1CCc1ccccc1` the value was “inactive”; for `COc1ccccc1CNc1ccnc(-c2ccc(N(C)C)cc2)n1`, “inactive”; for `COc1cccc(Cn2c(=O)c(-c3cc(F)cc(F)c3)nc3cnc(N4CCNCC4)nc32)c1`, “inactive”.
For `O=c1c(-c2ccc(Cl)cc2)nc2cnc(Nc3ccccc3)nc2n1C1CC1` the value was “inactive”; for `COc1ccc2[nH]cc(CCNc3cc(-c4ccccc4Cl)ncn3)c2c1`, 12.6 µM (active); for `CN1CCN(c2ncncc2-c2ccoc2)CC1`, “inactive”.
For `COCCn1c(=O)c(-c2ccc(Cl)cc2)nc2cnc(N(C)C)nc21` the value was “inactive”; for `COc1cccc(-c2nc(NC3CCNCC3)c3ccccc3n2)c1`, 11.2 µM (active).
For the compound `COc1ccccc1CCn1c(=O)c(-c2cccs2)nc2cncnc21`, the Potency entry is “inactive”.
For `CS(=O)(=O)Nc1cccc(-c2cncnc2NCc2cccnc2)c1` the value was “inactive”; for `NC(=O)c1ccccc1-c1nc(-n2ccnc2)c2ccccc2n1`, “inactive”; for `COc1ccc2[nH]cc(CCNc3ccnc(-c4ccoc4)n3)c2c1`, 14.1 µM (active).
The same measure for `FC(F)(F)c1ccccc1-c1nc(NC2CC2)c2ccccc2n1`: 14.1 µM (active); for `CCNc1ncc2nc(-c3ccc(F)cc3)c(=O)n(-c3ccc(OC)cc3)c2n1`: “inactive”.
On to `O=c1c(-c2ccc(F)cc2)nc2cncnc2n1-c1ccccc1`, for which the Potency entry was “inactive”.
The same measure for `CN(C)c1ccc(-c2cncnc2-n2ccnc2)cc1`: 14.1 µM (active).
The same measure for `COc1ncc2nc(-c3cccs3)c(=O)n(Cc3ccc(F)cc3)c2n1`: “inactive”.
Turning to `Cc1noc(C)c1-c1ccc2ncnc(Nc3ccccc3)c2c1`, the Potency is 6.31 µM (active).
As to `COc1ccc2[nH]cc(CCNc3nc(-c4cccc(C#N)c4)nc4ccccc34)c2c1`, the Potency was 22.4 µM (active).
For `COc1ccc(-c2nc3cnc(N(C)C)nc3n(Cc3cccs3)c2=O)cc1` the value was “inactive”; for `CN(C)c1ncc2nc(-c3cccs3)c(=O)n(C)c2n1`, “inactive”.
The same measure for `COc1cccc(-c2nccc(NCc3cccs3)n2)c1`: 8.91 µM (active); for `CCNc1ncc2nc(CCc3ccccc3)c(=O)n(C[C@H]3CCCO3)c2n1`: “inactive”.
